Laboratory results published in PubChem BioAssay (EPA / NIEHS).
Results filed as inconclusive are left out. The source made the active and inactive calls. The calls were made as follows: active = hit-call score of the fitted dose curve at least 0.9, where 1 is the maximum; inconclusive = response in the unintended direction; inactive = score below 0.9.

Test: Tanguay_ZF_120hpf_PFIN_legacy: (Legacy) Oregon State University Tanguay Lab 120 Hour Post-fertilization zebrafish Assay for Pectoral Fin Malformation (AID 2283648);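 also: each larva judged yes or no for fin defect by brightfield with dead larvae skipped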
Summary of the method: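 Scoring of pectoral fin malformation was binary, made at 120 hpf on larvae exposed statically from 6 hpf after enzymatic chorion removal. Activity was fitted upward relative to DMSO controls at 0.64% (vol/vol).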

Structure (SMILES)	AC50	outcome
CCOP(=O)(NC(C)C)Oc1ccc(SC)c(C)c1 (centres undefined)	16.9 µM (active)	–
COc1cc(OC)nc(Sc2cccc(Cl)c2C(=O)O)n1	–	inactive
CCOP(=S)(OCC)Oc1ccc2c(C)c(Cl)c(=O)oc2c1	–	inactive
CC(=NC#N)N(C)Cc1ccc(Cl)nc1	–	inactive
CN(C)NC(=O)CCC(=O)O	–	inactive
FC(F)C(F)(F)OCC(Cn1cncn1)c1ccc(Cl)cc1Cl (centres undefined)	46.6 µM (active)	–
CCc1cccc(C)c1N(C(=O)CCl)C(C)COC (centres undefined)	–	inactive
COP(=O)(OC)C(O)C(Cl)(Cl)Cl (centres undefined)	–	inactive
CC(C)=CC1C(C(=O)OCN2C(=O)C3=C(CCCC3)C2=O)C1(C)C (centres undefined)	–	inactive
CC(C)N(C(=O)SCC(Cl)=C(Cl)Cl)C(C)C	–	inactive
CCCCOC(=O)c1ccccc1C(=O)O	–	inactive
CCC(=O)Nc1ccc(Cl)c(Cl)c1	–	inactive
COc1cccc(C(=O)NN(C(=O)c2cc(C)cc(C)c2)C(C)(C)C)c1C	–	inactive
CCOP(=S)(OCC)Oc1cc(C)nc(C(C)C)n1	–	inactive
CCCCSP(=O)(SCCCC)SCCCC	–	inactive
CCOP(=S)(OCC)SCCSCC	–	inactive

Structure (SMILES)	AC50	outcome
C#CCC1=C(C)C(OC(=O)C2C(C=C(C)C)C2(C)C)CC1=O (centres undefined)	–	inactive
CCOC(=O)CC(SP(=O)(OC)OC)C(=O)OCC (centres undefined)	–	inactive
CON=C(C(=O)OC)c1ccccc1CON=C(C)c1cccc(C(F)(F)F)c1	–	inactive
Cc1cc(C2CC2)nc(Nc2ccccc2)n1	–	inactive
C[Si](Cn1cncn1)(c1ccc(F)cc1)c1ccc(F)cc1	20.9 µM (active)	–
CCC(CC)Nc1c([N+](=O)[O-])cc(C)c(C)c1[N+](=O)[O-]	–	inactive
O=c1ccc(=O)[nH][nH]1	–	inactive
CCCSP(=O)(OCC)Oc1ccc(Br)cc1Cl (centres undefined)	–	inactive
CC1(C(=O)Nc2ccc(O)c(Cl)c2Cl)CCCCC1	–	inactive
CNC(=O)ON=C(SC)C(=O)N(C)C	–	inactive
Nc1nc(N)nc(NC2CC2)n1	–	inactive
CSC1=N[C@@](C)(c2ccccc2)C(=O)N1Nc1ccccc1	–	inactive
CC[C@H](C)[C@H]1O[C@]2(C=C[C@@H]1C)C[C@@H]1C[C@@H](C/C=C(\C)[C@@H](O[C@H]3C[C@H](OC)[C@@H](O[C@H]4C[C@H](OC)[C@@H](NC)[C@H](C)O4)[C@H](C)O3)[C@@H](C)/C=C/C=C3\CO[C@@H]4[C@H](O)C(C)=C[C@@H](C(=O)O1)[C@]34O)O2	–	inactive
N#CSCSC#N	–	inactive
COP(=O)(NC(C)=O)SC (centres undefined)	–	inactive
CCCOCC(=Nc1ccc(Cl)cc1C(F)(F)F)n1ccnc1	–	inactive

Test: Tanguay_ZF_120hpf_CFIN_legacy: (Legacy) Oregon State University Tanguay Lab 120 Hour Post-fertilization zebrafish Assay for Caudal Fin Malformation (AID 2283649)
Summary of the method: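 Embryos were collected from Tropical 5D wild-type adults and dechorionated at 4 hpf. At 6 hpf each was exposed, one per well, at 0.64% DMSO and 28C. At 120 hpf fin morphology was scored; dead embryos were excluded.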

Structure (SMILES)	outcome	AC50
CCOP(=O)(NC(C)C)Oc1ccc(SC)c(C)c1 (centres undefined)	inactive	–
COc1cc(OC)nc(Sc2cccc(Cl)c2C(=O)O)n1	inactive	–
CCOP(=S)(OCC)Oc1ccc2c(C)c(Cl)c(=O)oc2c1	inactive	–
CC(=NC#N)N(C)Cc1ccc(Cl)nc1	inactive	–
CN(C)NC(=O)CCC(=O)O	inactive	–
FC(F)C(F)(F)OCC(Cn1cncn1)c1ccc(Cl)cc1Cl (centres undefined)	–	49.2 µM (active)
CCc1cccc(C)c1N(C(=O)CCl)C(C)COC (centres undefined)	inactive	–
COP(=O)(OC)C(O)C(Cl)(Cl)Cl (centres undefined)	inactive	–
CC(C)=CC1C(C(=O)OCN2C(=O)C3=C(CCCC3)C2=O)C1(C)C (centres undefined)	inactive	–
CCCCOC(=O)c1ccccc1C(=O)O	inactive	–
CCC(=O)Nc1ccc(Cl)c(Cl)c1	inactive	–
S=C1NCCN1	inactive	–
CCOP(=S)(OCC)Oc1cc(C)nc(C(C)C)n1	inactive	–
CCCCSP(=O)(SCCCC)SCCCC	inactive	–
CCOP(=S)(OCC)SCCSCC	inactive	–
C#CCC1=C(C)C(OC(=O)C2C(C=C(C)C)C2(C)C)CC1=O (centres undefined)	inactive	–

Structure (SMILES)	outcome	AC50
CCOC(=O)CC(SP(=O)(OC)OC)C(=O)OCC (centres undefined)	inactive	–
CON=C(C(=O)OC)c1ccccc1CON=C(C)c1cccc(C(F)(F)F)c1	inactive	–
CCOP(=S)(OCC)Oc1ccc([N+](=O)[O-])cc1	inactive	–
Cc1cc(C2CC2)nc(Nc2ccccc2)n1	inactive	–
C[Si](Cn1cncn1)(c1ccc(F)cc1)c1ccc(F)cc1	–	36 µM (active)
CCC(CC)Nc1c([N+](=O)[O-])cc(C)c(C)c1[N+](=O)[O-]	inactive	–
O=c1ccc(=O)[nH][nH]1	inactive	–
CCCSP(=O)(OCC)Oc1ccc(Br)cc1Cl (centres undefined)	inactive	–
CC1(C(=O)Nc2ccc(O)c(Cl)c2Cl)CCCCC1	inactive	–
CNC(=O)ON=C(SC)C(=O)N(C)C	inactive	–
Nc1nc(N)nc(NC2CC2)n1	inactive	–
CSC1=N[C@@](C)(c2ccccc2)C(=O)N1Nc1ccccc1	inactive	–
N#CSCSC#N	inactive	–
COP(=O)(NC(C)=O)SC (centres undefined)	inactive	–
CCCOCC(=Nc1ccc(Cl)cc1C(F)(F)F)n1ccnc1	inactive	–
C#CC(C)(C)NC(=O)c1cc(Cl)cc(Cl)c1	inactive	–
